Inhibition data for 29 compounds are collected here from ChEMBL document CHEMBL1157539, “Thousands of chemical starting points for antimalarial lead identification” (Nature, 2010).

Several values for one entry are separate records, joined by “and”; a condition that tells them apart may be missing. Equal entries are not always repeated.

Holding throughout (format): functional
Test [1] concerns Plasmodium falciparum. Kind of test: GSK_TCMDC: Inhibition of Plasmodium falciparum 3D7 in whole red blood cells, using parasite LDH activity as an index of growth. Test compounds present at 2uM.
The test system of test [2] is Plasmodium falciparum. The test can be described thus: GSK_TCMDC: Inhibition of Plasmodium falciparum Dd2 in whole red blood cells, using parasite LDH activity as an index of growth. Test compounds present at 2uM.
The subject of test [3] is HepG2. The test can be described thus: GSK_TCMDC: Percent inhibition of human HepG2 cell line. Test compounds present at 10uM.

As a reminder, the Inhibition is the relative decrease from the control value, in per cent. A low value points to little suppression. `O.Oc1cccc(C2CCCN(CCc3c[nH]c4ccccc34)C2)c1` (configuration not stated): the Inhibition in test [1] worked out at 93%; in test [2], 40%; in test [3] it was 0%.
Regarding `O=C(/C=C/c1ccc(Cl)c(Cl)c1)NCCC1CCC(N2CCC(c3c[nH]c4ccccc34)CC2)CC1` (configuration not stated), the Inhibition in test [1] worked out at 100%; in test [2] it was 99%; in test [3] it was 91%.
Taken in the same sequence, the figures for `Clc1ccc2nccc(N3CCC(CN4CCC(c5c[nH]c6ccccc56)CC4)CC3)c2c1.O=C(O)C(F)(F)F` were 100%, 81% and 46%.
Taken in the same sequence, the figures for `CCOC(C(=O)OCC1CCCN1C)(c1ccccc1)c1ccccc1` (configuration not stated) were 97%, 3% and 13%.
On the same counts, the results for `Cc1ccc(CC(C)NCC(O)c2cccc(C(F)(F)F)c2)cc1.O=C(O)/C=C/C(=O)O` (configuration not stated) are 100%, 54% and 5%.
Regarding `S=C(NCCc1ccc(Cl)cc1)N1CCC(CN2CCC(c3c[nH]c4ccccc34)CC2)CC1`, the values for the Inhibition in test [1], in test [2] and in test [3] were 90%, 7% and 31%, respectively.
On to `Cn1nc(C(F)(F)F)cc1-c1ccc(C(=O)NC2CCC(CN3CCC(c4c[nH]c5ccccc45)CC3)CC2)s1` (configuration not stated), for which the Inhibition in test [1] is reported as 100%; in test [2], 97%; in test [3], 45%.
On to `Cn1cc(CN2CCC(CCOC(c3ccccc3)c3ccccc3)CC2)cn1`, for which the Inhibition in test [1] amounted to 99%; in test [2], 100%; in test [3] it was 27%.
Taken in the same sequence, the figures for `CCOC(=O)c1c(C)n(C2CCCCC2)c2cc(Br)c(O)cc12` were 98%, 71% and 1%.
Taken in the same sequence, the figures for `Cc1[nH]c2c(C)cc(NS(C)(=O)=O)cc2c1C1CCN(CC2CCN(C(=O)/C=C/c3ccc(Cl)c(Cl)c3)CC2)CC1` were 100%, 99% and 33%.
On the same counts, the results for `CCCCCCCc1cc(=O)c2ccccc2[nH]1` are 96%, 94% and 5%.
As for `N#Cc1c(Cl)cccc1Oc1ccc(S(=O)(=O)N2CCC(CN3CCC(c4c[nH]c5ccccc45)CC3)CC2)cc1`, the Inhibition turned out to be 100% in test [1], 67% in test [2] and 36% in test [3].
On the same counts, the results for `COc1ccc(CC(C)NCC(O)c2cccc(Cl)c2F)cc1` (configuration not stated) are 88%, 59% and 3%.
Consider `O=C(C=Cc1ccc(Br)cc1)NC1CCC(CN2CCC(c3c[nH]c4ccccc34)CC2)CC1` (configuration not stated), for which the Inhibition is on record as 100% in test [1], 98% in test [2] and 71% in test [3].
Taken in the same sequence, the figures for `CC(Cc1ccc(SC(C)C)cc1)NCC(O)c1cccc(Cl)c1.Cl` (configuration not stated) were 99%, 97% and 5%.
Taken in the same sequence, the figures for `Br.CNCCc1c(O)ccc2ccccc12` were 94%, 0% and 6%.
Consider `CC1=C(C(=O)NC2CCC(CN3CCC(c4c[nH]c5ccccc45)CC3)CC2)Cc2ccccc21` (configuration not stated), for which the Inhibition was 97% and 99% in test [1]; 15% and 24% in test [2]; 41% and 37% in test [3].
With `O=C(Nc1ccccc1OC(F)(F)F)NC1CCC(CN2CCC(c3c[nH]c4ccccc34)CC2)CC1` (configuration not stated), the Inhibition was 100% and 99% in test [1]; 60% and 70% in test [2]; 33% and 35% in test [3].
For the compound `FC(F)(F)c1ccc(NC(=S)N2CCC(CN3CCC(c4c[nH]c5ccccc45)CC3)CC2)cc1`, the figures for the Inhibition in test [1], in test [2] and in test [3] were 100%, 45% and 35%, respectively.
On the same counts, the results for `CS(=O)(=O)Nc1ccc2[nH]cc(C3CCN(CC4CCC(NC(=O)/C=C/c5ccc(Cl)c(Cl)c5)CC4)CC3)c2c1` (configuration not stated) are 100%, 86% and 22%.
Turning to `Cl.O=C(c1cc(C(F)(F)F)cc(C(F)(F)F)c1)N1CCC(CCN2CCC3(CC2)C(=O)NCN3c2ccccc2)CC1Cc1ccc(Cl)c(Cl)c1` (configuration not stated), the values for the Inhibition in test [1], in test [2] and in test [3] were 100%, 77% and 19%, respectively.
On the same counts, the results for `Cl.c1ccc2c(NCCCCCCNc3c4c(nc5ccccc35)CCCC4)c3c(nc2c1)CCCC3` are 100%, 51% and 90%.
Consider `COc1nc(N)ncc1C(=O)NC1CN2CCC1CC2` (configuration not stated), for which the Inhibition was found to be 92% in test [1], 0% in test [2] and 26% in test [3].
In the case of `Cc1ccc2[nH]cc(C3CCN(CC4CCC(NC(=O)/C=C/c5ccc(Cl)c(Cl)c5)CC4)CC3)c2c1` (configuration not stated), the Inhibition in test [1] was 100% and 94%; in test [2], 86% and 46%; in test [3] it was 37% and 29%.
`O=C(c1cc(C(=O)NCc2ccc(Cl)cc2)c(=O)n(Cc2ccc(Cl)cc2)c1)c1cc(F)ccc1O`: the results for the Inhibition in test [1], in test [2] and in test [3] were 93%, 2% and 7%, respectively.
Taken in the same sequence, the figures for `COC(=O)c1ccc(CC(C)NCC(O)c2cccc(Oc3cccc(C(F)(F)F)c3)c2)cc1.Cl` (configuration not stated) were 91%, 73% and 19%.
Taken in the same sequence, the figures for `Br.CC[C@H]1CN2CCc3cc(OC)c(OC)cc3[C@@H]2C[C@@H]1C[C@H]1NCCc2c1cc(OC)c(O)c2I` were 100%, 100% and 54%.
On the same counts, the results for `CC[C@H]1CN2CC[C@@H]1C[C@H]2[C@H](O)c1cc(N2CCOCC2)nc2ccc(OC)cc12` are 99%, 99% and 10%.
Regarding `COc1ccc(C(=O)C2CC2CN2CC=C(c3c[nH]c4ccccc34)CC2)cc1` (configuration not stated), the Inhibition in test [1] is on record as 95%; in test [2], 89%; in test [3], 12%.
